Measurements reported in PubChem BioAssay.
Active and inactive are the calls of the source.

Experiments:
[1] = optical density shifts of acrAB sulA E. coli – strain DRC41, OD650, 48 h, E. coli filamentation inducer project, primary screen (AID 1152); conditions: higher = more signal, called active from +8 up or from −8 down;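 note: E. coli MC1000 strain DRC41 lacking acrAB efflux pump and sulA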
[2] = probe aLefty1 binding on compound microarray – biochemical, small-molecule microarray, 635/667 nm fluorescence, primary screen (AID 1153); conditions: higher = more signal;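 note: score merges spot fluorescence with signal-to-noise ratio from the scanned slide images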
[3] = plasmodial surface anion channel blockers, osmotic lysis – cell-based, P. falciparum Indochina, OD700, 1 h, primary screen (AID 1154); conditions: P. falciparum Indochina infected RBC osmotic lysis, higher = more signal, called active from +8 up or from −8 down
[4] = plasmodial surface anion channel blockers, osmotic lysis – cell-based, P. falciparum Indochina, OD700, 2 h, primary screen (AID 1155);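 note: lysis reports solute entry through the parasite surface anion channel PSAC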; conditions: P. falciparum Indochina infected erythrocytes, higher = more signal, called active from +8 up or from −8 down
[5] = changes in parasitized red cell lysis, either direction – P. falciparum Indochina, OD700, 3 h, PSAC antagonist project, primary screen (AID 1156); conditions: P. falciparum-infected erythrocytes, osmotic lysis, higher = more signal, called active from +8 up or from −8 down
[6] = plasmodial surface anion channel blockers, osmotic lysis – cell-based, P. falciparum Indochina, OD700, 18 h, primary screen (AID 1157); conditions: P. falciparum Indochina infected erythrocytes, osmotic lysis OD700, 18 h; higher = more signal, called active from +8 up or from −8 down
[7] = S6 kinase pathway phospho-S6 level changes – cell-based, A549, cytoblot, luminescence, serum-stimulated, primary screen (AID 1158); conditions: 5 h, higher = more signal;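 note: serum-stimulated A549 lung adenocarcinoma cells; signal is phosphorylated S6 detected by cytoblot immunostaining with HRP secondary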
[8] = molecular target: NADPH oxidase 2 (Homo sapiens) (UniProt P04839); assay: compounds shifting NOX2 Amplex Red fluorescence – cell-based, HEK293-NOX2, PMA-stimulated, NOX inhibitor project, primary screen (AID 1159); conditions: 45 min, higher = more signal, called active from +8 up or from −8 down; note: test concentration not given here
NADPH oxidase 2 (Homo sapiens), sequence (P04839 whole entry, looked up): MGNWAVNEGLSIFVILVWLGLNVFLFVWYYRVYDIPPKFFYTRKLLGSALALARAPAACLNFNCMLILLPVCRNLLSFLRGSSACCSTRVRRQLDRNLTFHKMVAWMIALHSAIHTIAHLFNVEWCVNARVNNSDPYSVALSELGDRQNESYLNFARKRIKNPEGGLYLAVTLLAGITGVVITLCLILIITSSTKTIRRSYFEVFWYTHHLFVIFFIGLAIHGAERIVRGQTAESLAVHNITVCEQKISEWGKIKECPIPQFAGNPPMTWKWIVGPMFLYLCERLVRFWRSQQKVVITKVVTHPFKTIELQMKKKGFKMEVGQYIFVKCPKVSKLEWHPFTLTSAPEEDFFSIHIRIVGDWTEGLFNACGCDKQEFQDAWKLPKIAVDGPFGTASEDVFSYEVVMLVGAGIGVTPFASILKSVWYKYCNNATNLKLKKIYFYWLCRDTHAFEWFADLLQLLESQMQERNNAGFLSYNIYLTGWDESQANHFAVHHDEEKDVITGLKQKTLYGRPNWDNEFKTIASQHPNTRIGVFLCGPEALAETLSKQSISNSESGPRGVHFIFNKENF

[9] = molecular target: NADPH oxidase 4 (Homo sapiens) (UniProt Q9NPH5); assay: compounds shifting NOX4 Amplex Red fluorescence – cell-based, HEK293-NOX4, tetracycline-induced, NOX inhibitor project, primary screen (AID 1160); conditions: HEK293-NOX4, Amplex Red H2O2 fluorescence, 45 min; higher = more signal, called active from +8 up or from −8 down
NADPH oxidase 4 (Homo sapiens), sequence (Q9NPH5 whole entry, looked up): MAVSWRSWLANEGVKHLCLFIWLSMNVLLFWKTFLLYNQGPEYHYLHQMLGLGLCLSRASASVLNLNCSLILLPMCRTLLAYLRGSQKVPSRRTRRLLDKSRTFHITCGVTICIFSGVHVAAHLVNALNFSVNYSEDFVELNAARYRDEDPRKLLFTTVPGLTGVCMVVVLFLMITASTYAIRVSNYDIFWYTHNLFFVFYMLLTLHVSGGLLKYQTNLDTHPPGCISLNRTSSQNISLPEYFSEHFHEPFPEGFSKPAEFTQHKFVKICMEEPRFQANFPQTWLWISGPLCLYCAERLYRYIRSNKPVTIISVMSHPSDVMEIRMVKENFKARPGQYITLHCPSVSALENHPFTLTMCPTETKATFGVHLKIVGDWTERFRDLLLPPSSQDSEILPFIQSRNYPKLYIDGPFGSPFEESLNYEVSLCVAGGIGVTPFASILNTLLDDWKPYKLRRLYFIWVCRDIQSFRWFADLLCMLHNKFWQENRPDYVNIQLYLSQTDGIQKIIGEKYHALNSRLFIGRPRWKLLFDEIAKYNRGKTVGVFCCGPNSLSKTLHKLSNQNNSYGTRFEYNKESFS

[10] = molecular target: NADPH oxidase 5 (Homo sapiens) (UniProt Q96PH1); assay: compounds shifting NOX5 Amplex Red fluorescence – cell-based, HEK293-NOX5, NOX inhibitor project, primary screen (AID 1161); conditions: HEK293-NOX5, ionomycin, 45 min, higher = more signal
NADPH oxidase 5 (Homo sapiens), sequence (Q96PH1 whole entry, looked up): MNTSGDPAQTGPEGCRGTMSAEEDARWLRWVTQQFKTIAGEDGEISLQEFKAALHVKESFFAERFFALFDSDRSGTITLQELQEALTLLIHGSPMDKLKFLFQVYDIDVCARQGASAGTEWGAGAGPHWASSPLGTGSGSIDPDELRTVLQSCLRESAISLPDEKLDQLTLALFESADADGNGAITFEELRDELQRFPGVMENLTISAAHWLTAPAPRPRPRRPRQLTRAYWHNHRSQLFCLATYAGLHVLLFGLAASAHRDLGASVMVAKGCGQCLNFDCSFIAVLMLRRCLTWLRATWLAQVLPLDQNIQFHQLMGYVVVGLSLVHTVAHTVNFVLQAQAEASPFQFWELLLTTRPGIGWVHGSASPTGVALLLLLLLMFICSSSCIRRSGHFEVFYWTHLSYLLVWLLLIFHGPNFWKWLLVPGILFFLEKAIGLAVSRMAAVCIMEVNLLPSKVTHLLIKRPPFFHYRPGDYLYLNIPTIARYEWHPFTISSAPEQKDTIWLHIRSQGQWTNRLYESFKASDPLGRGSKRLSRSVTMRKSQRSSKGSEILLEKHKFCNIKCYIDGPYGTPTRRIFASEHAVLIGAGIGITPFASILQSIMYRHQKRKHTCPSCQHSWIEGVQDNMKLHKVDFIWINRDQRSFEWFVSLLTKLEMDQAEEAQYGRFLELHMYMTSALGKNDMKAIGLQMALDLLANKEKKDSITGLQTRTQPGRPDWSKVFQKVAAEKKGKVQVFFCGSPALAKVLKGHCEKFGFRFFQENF

[11] = compound effects on lung adenocarcinoma cell viability – A549, calcein-AM fluorescence, 48 h, basal, profiling panel (AID 1162); conditions: higher = more signal; note: test concentration not given here
[12] = compound effects on differentiated 3T3-L1 adipocyte viability – cell-based, 3T3-L1 adipocytes, calcein-AM fluorescence, 48 h, basal, profiling panel (AID 1163); conditions: 3T3-L1 adipocytes viability, higher = more signal; note: test concentration not given here
[13] = compound effects on hepatocellular carcinoma cell viability – HepG2, calcein-AM fluorescence, 48 h, basal, profiling panel (AID 1164); conditions: higher = more signal; note: test concentration not given here
[14] = compound effects on multiple myeloma cell viability – MM1S, calcein-AM fluorescence, 48 h, basal, profiling panel (AID 1165); conditions: higher = more signal; note: test concentration not given here
[15] = calcein-AM signal in unstimulated myeloma cells – cell-based, calcein-AM fluorescence, 48 h, PK04 Diversity Set, profiling panel (AID 1166); conditions: RPMI8226 myeloma viability, higher = more signal;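 note: cells grown under basal conditions without added stimulus; test concentration not given here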
[16] = JC-1 mitochondrial signal, unstimulated HepG2 cells – cell-based, JC-1 fluorescence, 24 h, 100 nL compound, profiling panel (AID 1167); conditions: HepG2 mitochondrial potential, higher = more signal; note: test concentration not given here
[17] = JC-1 mitochondrial signal, unstimulated adipocytes – cell-based, JC-1 fluorescence, 3T3-L1 adipocytes, 24 h, 100 nL compound, profiling panel (AID 1168); conditions: JC-1 mitochondrial fluorescence, higher = more signal, called active from +8 up or from −8 down; note: test concentration not given here
[18] = JC-1 mitochondrial signal, unstimulated myeloma cells – cell-based, JC-1 fluorescence, RPMI8226, 24 h, 100 nL compound, profiling panel (AID 1169); conditions: JC-1 mitochondrial potential fluorescence, higher = more signal; note: test concentration not given here
[19] = JC-1 mitochondrial signal, unstimulated MM1S myeloma – cell-based, JC-1 fluorescence, 24 h, 100 nL compound, profiling panel (AID 1170); conditions: MM1S mitochondrial potential, higher = more signal; note: test concentration not given here
[20] = resazurin metabolic signal in A549 cells – cell-based, resazurin fluorescence, 24 h, PK04 Diversity Set, profiling panel (AID 1171); conditions: A549 viability, higher = more signal, called active from +8 up or from −8 down; note: test concentration not given here

SMILES	z-score [1]	composite z-score [2]	z-score [3]	z-score [4]	z-score [5]	z-score [6]	z-score [7]	z-score [8]	z-score [9]	z-score [10]	z-score [11]	z-score [12]	z-score [13]	z-score [14]	z-score [15]	z-score [16]	z-score [17]	z-score [18]	z-score [19]	z-score [20]
CCOC(=O)[C@H](Cc1ccccc1)NC(=O)CCC1CC(OC(=O)NCc2ccc3c(c2)OCO3)CC2(CCCC(COC(=O)NCC(c3ccccc3)c3ccccc3)O2)O1 (stereo not given in full)	1.13 (inactive)	-0.0046	13.8 (active)	4.29 (inactive)	0.394 (inactive)	1.3 (inactive)	0.0394	-0.742 (inactive)	0.406 (inactive)	0.491	1.85	-0.683	-0.538	-3.38	-3.61	1.37	-0.717 (inactive)	-0.77	-1.95	0.174 (inactive)
Cc1cc(C)c(-c2cc([C@H](C)ON=C3[C@H]4CCn5c(=O)n(-c6ccccc6)c(=O)n5[C@H]4[C@H](O)[C@@H]4O[C@H]34)on2)c(C)c1	-0.0555 (inactive)	0.218	1.43 (inactive)	0.322 (inactive)	0.347 (inactive)	0.391 (inactive)	-0.914	0.0599 (inactive)	0.68 (inactive)	-0.114	-0.605	-0.91	-0.887	-2.95	-3.87	0.668	-0.803 (inactive)	-1.24	-2.39	-0.776 (inactive)
COCCOC(=O)N1C(=O)[C@@]2(c3cc(C#CC4(O)CCCCCC4)ccc31)[C@H](c1ccc(OCCO)cc1)N1[C@H](c3ccccc3)[C@H](c3ccccc3)OC(=O)[C@H]1[C@@H]2C(=O)NC[C@H](O)c1ccccc1	1.02 (inactive)	0.43	2.18 (inactive)	0.524 (inactive)	0.735 (inactive)	-0.494 (inactive)	1.47	1.79 (inactive)	0.858 (inactive)	-1.31	0.358	1.62	-0.063	-1.25	-1.84	-1.67	0.0493 (inactive)	-0.924	-1.47	0.702 (inactive)
COC(=O)[C@@H]1CC[C@H](C)[C@@H](c2ccc(C)cc2)N1C(=O)c1ccc(C=NOC[C@@H](O)COCc2ccco2)cc1	1.06 (inactive)	-0.255	5.79 (inactive)	0.944 (inactive)	-0.0224 (inactive)	1.05 (inactive)	-1.05	-0.0479 (inactive)	-0.0106 (inactive)	0.254	-0.181	0.346	-0.807	-1.32	-1.46	-2.38	-0.747 (inactive)	0.304	-0.352	-0.45 (inactive)
CCOC(=O)CCN1C(=O)[C@H]2[C@H]3[C@H](O)[C@H](O)CC(=NOC[C@@H](O)COCc4ccco4)[C@H]3CC[C@H]2C1=O	-0.923 (inactive)	-0.101	0.73 (inactive)	-1.31 (inactive)	0.318 (inactive)	-2.76 (inactive)	0.141	-0.343 (inactive)	0.0781 (inactive)	-0.498	-1.43	0.8	-0.524	-2.09	-2.29	-0.803	-0.433 (inactive)	-0.126	-0.612	-0.383 (inactive)
COc1ccc(O[C@H]2C=C[C@@H](c3ccccc3)O[C@@H]2COC(=O)CCC(C)=NOC(C)CN2CCCCc3nc(C)c(C)cc32)cc1 (stereo not given in full)	0.233 (inactive)	-0.584	21.7 (active)	3.58 (inactive)	1.68 (inactive)	1.15 (inactive)	-0.0603	-2.04 (inactive)	-0.369 (inactive)	-0.824	-0.294	-0.471	0.197	-1.35	-0.666	0.775	-0.313 (inactive)	-0.508	-0.903	1.61 (inactive)
COCCOC(=O)N1C(=O)[C@@]2(c3cc(C#CCNC(N)=O)ccc31)[C@H](c1ccc(O)cc1)N1[C@H](c3ccccc3)[C@H](c3ccccc3)OC(=O)[C@H]1[C@@H]2C(=O)N1CCCCCCC1	0.455 (inactive)	-0.0779	1.04 (inactive)	0.656 (inactive)	-0.0303 (inactive)	0.411 (inactive)	0.0352	1.49 (inactive)	-1.04 (inactive)	1.48	-0.55	0.012	-0.49	-0.441	0.0294	-1.85	-0.731 (inactive)	0.399	0.298	0.215 (inactive)
COc1ccc(CCNC(=O)[C@@H]2c3ccccc3C(=O)N(c3ccc(C)cn3)[C@H]2c2ccc(CO)cc2)cc1	0.119 (inactive)	-0.06	2.45 (inactive)	0.478 (inactive)	0.414 (inactive)	0.401 (inactive)	-0.0568	0.0857 (inactive)	-0.882 (inactive)	-2.5	-0.174	0.821	-0.513	-0.243	-0.194	-0.814	-0.195 (inactive)	0.671	0.634	0.689 (inactive)
CCOC(=O)C1=CC[C@H]2C(=O)N(CC)C(=O)[C@@H]12	-0.457 (inactive)	-0.0412	1.09 (inactive)	1.21 (inactive)	0.253 (inactive)	0.804 (inactive)	-0.45	-0.0988 (inactive)	0.484 (inactive)	0.829	-0.148	0.0888	-0.622	-0.0999	0.0317	-0.342	-0.362 (inactive)	0.0877	-0.517	1.17 (inactive)
